Design in all cases: scale not given: direction of the effect not stated beside the values
Experiment [1] deals with Protein translocase subunit SecA (Escherichia coli (strain K12)) (UniProt P10408). Kind of experiment: Assay to Identify E. coli SecA ATPase Inhibitors. Conditions: 30 µM. Format: functional.
Experiment [2] concerns the target T1, Ubiquitin-activating enzyme e1, putative (Leishmania donovani (strain BPK282A1)) (UniProt E9BSI1).
T1 sequence (whole entry): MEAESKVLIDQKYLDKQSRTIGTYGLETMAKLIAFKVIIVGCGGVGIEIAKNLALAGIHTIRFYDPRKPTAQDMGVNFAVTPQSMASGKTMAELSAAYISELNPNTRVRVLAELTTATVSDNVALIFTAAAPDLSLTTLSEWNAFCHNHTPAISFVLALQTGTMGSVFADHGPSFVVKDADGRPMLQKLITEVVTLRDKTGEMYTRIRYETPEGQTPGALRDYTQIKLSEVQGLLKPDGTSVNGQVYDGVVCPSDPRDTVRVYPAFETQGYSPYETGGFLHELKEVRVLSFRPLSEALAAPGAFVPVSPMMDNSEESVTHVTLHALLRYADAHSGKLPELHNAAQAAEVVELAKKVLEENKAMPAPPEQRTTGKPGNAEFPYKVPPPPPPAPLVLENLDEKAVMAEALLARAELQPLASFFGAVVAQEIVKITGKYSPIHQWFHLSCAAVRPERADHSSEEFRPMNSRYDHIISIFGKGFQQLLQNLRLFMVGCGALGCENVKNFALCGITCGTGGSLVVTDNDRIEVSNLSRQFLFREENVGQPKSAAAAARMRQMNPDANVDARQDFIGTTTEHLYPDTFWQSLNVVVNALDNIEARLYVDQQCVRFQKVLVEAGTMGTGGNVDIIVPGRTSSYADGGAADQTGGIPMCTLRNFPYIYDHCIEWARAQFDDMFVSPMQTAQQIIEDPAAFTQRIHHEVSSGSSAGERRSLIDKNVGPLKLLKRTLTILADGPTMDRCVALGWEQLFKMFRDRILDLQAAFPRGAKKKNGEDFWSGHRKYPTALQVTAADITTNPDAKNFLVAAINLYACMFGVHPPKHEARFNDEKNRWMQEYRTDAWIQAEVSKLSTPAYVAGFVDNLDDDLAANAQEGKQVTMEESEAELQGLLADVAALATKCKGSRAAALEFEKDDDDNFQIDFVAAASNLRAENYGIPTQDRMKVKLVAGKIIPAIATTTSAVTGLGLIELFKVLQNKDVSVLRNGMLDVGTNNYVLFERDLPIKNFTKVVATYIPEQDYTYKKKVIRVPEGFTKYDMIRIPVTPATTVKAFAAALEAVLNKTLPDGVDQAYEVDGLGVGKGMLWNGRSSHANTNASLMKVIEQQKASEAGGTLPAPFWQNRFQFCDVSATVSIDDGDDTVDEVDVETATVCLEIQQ
Kind of experiment: Leishmania donovani Ubiquitin Activating Enzyme (LdE1). Format: functional. Conditions: 30 µM.

In experiment [3] the target is T2, Aspartate--tRNA(Asp/Asn) ligase (Mycobacterium tuberculosis (strain ATCC 25618 / H37Rv)) (UniProt P9WFW3). Also: in the data most compounds retested in dose-response had high values.
T2 sequence (whole entry): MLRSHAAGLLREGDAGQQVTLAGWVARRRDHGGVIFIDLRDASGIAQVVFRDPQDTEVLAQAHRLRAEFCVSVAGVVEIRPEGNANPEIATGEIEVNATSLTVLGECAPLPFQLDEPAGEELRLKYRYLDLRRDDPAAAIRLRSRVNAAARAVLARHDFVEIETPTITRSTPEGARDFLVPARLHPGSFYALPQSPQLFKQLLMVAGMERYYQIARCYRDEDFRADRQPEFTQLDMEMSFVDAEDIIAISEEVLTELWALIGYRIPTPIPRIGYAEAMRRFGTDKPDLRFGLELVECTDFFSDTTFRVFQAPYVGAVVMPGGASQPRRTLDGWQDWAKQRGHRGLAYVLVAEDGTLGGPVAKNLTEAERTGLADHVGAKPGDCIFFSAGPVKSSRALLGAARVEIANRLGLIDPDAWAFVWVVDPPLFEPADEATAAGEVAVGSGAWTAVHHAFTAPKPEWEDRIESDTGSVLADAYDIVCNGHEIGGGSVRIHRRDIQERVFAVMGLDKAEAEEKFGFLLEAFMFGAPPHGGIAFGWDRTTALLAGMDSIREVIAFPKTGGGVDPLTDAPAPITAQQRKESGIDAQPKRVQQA
Kind of experiment: Assay for Asp RNA synthetase-1 from Mycobacterium tuberculosis. Format: functional. Conditions: 30 µM.

The target of experiment [4] is AMP-activated protein kinase, AMPK (Homo sapiens) (UniProt P54646+O43741+P54619+Q9UGJ0+Q9Y478+Q13131+Q9UGI9). Kind of experiment: AMP-dependent Kinase enzyme assay. An in vitro enzyme assay that detects ADP turnover that is directly proportional to AMPK activity. This uses naive AMPK that is activated during the assay with MK-8722. Format: functional. As to conditions: 30 µM.

The target in experiment [5] is Sialic acid-binding Ig-like lectin 9 (Homo sapiens) (UniProt Q9Y336). Kind of experiment: Hs-Siglec9 ALPHAscreen SOP 20170721. As to conditions: 10 µM. On the technique in general: In Alpha technology, singlet oxygen from a donor bead excites a nearby acceptor bead.
Chain of Sialic acid-binding Ig-like lectin 9 (Homo sapiens) (Q9Y336 whole entry): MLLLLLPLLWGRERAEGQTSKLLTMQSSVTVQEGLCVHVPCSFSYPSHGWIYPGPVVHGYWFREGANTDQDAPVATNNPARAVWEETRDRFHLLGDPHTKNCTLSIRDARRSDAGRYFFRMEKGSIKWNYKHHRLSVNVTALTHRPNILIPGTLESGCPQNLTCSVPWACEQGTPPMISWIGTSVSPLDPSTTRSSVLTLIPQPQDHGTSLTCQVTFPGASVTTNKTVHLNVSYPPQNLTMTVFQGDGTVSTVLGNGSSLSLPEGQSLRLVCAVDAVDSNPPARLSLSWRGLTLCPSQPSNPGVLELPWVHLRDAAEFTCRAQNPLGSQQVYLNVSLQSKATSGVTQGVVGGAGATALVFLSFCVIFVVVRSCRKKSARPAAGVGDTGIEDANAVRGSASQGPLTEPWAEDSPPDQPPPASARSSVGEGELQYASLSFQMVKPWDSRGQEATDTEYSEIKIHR
Experiment [6] relates to Trypanosoma cruzi. Kind of experiment: Trypanosoma cruzi phosphomannomutase and mannose-1-phosphate guanylyltransferase assay. Format: functional. As to conditions: 10 µM.
In experiment [7] the target is T3, Arginase-2, mitochondrial (Homo sapiens) (UniProt P78540).
T3 sequence (whole entry): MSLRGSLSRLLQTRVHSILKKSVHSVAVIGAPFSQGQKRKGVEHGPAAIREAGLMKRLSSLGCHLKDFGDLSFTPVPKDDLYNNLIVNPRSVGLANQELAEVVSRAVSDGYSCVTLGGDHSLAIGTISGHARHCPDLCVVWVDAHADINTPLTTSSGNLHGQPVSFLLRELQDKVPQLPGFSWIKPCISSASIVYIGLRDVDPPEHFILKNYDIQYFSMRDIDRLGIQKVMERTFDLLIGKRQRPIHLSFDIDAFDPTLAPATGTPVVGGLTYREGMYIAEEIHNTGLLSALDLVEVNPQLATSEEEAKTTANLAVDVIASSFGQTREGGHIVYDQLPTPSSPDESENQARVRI
Kind of experiment: in vitro enzyme assay to detect the production of urea directly proportional to the activity of Arginase II. Also: in the data most compounds retested in dose-response had high values. Format: functional. Conditions: 33.3 µM.

Experiment [8] concerns the target T4, Proteasome subunit beta (Trypanosoma cruzi) (UniProt O96673).
T4 sequence (whole entry): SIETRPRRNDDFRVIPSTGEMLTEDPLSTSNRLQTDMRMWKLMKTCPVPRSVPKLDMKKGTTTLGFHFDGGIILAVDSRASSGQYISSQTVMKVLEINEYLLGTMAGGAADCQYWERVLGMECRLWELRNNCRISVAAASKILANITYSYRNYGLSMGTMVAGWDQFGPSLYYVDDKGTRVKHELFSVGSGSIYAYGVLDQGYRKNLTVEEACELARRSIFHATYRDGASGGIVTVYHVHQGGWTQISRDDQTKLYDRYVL
Kind of experiment: Trypanosoma cruzi proteasome chymotrypsin-like activity (TcProtChymo) assay. Also: in the data most compounds retested in dose-response had high values. Conditions: 9.37 µM. Format: functional.

The species entered for experiment [9] is Homo sapiens. Kind of experiment: To identify inhibition of the IFN signalling (Jak-Stat) pathway via expression of an eGFP reporter gene under the control of an IFN-stimulated response element (ISRE) containing MxA promoter. Conditions: 30 µM. Format: functional. For orientation: In a reporter assay the amount or activity of a reporter protein is the signal.

The target of experiment [10] is Shiga toxin 2 (Escherichia coli O157:H7) (UniProt P09385+P09386). Kind of experiment: E. coli 0.157:H7 Shiga Toxin SOP - stx2 screening assay. Conditions: 30 µM. Format: functional.
Experiment [11] deals with T5, Tyrosyl-tRNA synthetase, putative (Trypanosoma cruzi (strain CL Brener)) (UniProt Q4DSP6).
T5 sequence (whole entry): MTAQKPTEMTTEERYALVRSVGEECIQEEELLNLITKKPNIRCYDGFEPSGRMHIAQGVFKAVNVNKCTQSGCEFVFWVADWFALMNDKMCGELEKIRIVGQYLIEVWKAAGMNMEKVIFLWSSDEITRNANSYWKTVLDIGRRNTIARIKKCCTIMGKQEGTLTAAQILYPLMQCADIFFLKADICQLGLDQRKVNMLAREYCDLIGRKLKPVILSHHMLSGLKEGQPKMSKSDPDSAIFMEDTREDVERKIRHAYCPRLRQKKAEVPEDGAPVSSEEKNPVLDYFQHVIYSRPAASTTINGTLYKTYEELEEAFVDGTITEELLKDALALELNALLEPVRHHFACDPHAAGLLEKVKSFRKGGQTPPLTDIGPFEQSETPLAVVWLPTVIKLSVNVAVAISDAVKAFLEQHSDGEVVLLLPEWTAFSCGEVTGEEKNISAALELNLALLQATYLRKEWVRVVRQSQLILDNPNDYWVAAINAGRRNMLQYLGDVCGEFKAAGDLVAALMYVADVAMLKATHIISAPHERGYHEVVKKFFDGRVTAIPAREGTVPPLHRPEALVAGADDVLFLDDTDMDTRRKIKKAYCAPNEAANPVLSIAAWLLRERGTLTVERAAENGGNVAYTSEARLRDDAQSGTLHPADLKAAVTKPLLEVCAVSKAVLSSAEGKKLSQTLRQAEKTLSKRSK
Kind of experiment: Trypanosoma cruzi tyrosyl tRNA synthetase (TcYRS) _High Tyrosine SOP. Also: in the data most compounds retested in dose-response had high values. Format: functional. As to conditions: 30 µM.

For experiment [12], the target named is T5, Tyrosyl-tRNA synthetase, putative (Trypanosoma cruzi (strain CL Brener)). Kind of experiment: Trypanosoma cruzi tyrosyl tRNA synthetase (TcYRS) SOP. Format: functional. Conditions: 30 µM.
Experiment [13] concerns the target Chromo domain-containing protein 1 (Saccharomyces cerevisiae (strain ATCC 204508 / S288c) (Baker's yeast)) (UniProt P32657). Kind of experiment: ScCHD-1 Enzyme Inhibition Assay. Also: in the data most compounds retested in dose-response had high values. Format: functional. As to conditions: 30 µM.

The values that follow come from ChEMBL document CHEMBL3988442, “University of Dundee, Small-Polar-MMV Screening Library” (2021).

For some assays here: Measured potencies and affinities stand elsewhere.

Chain of Protein translocase subunit SecA (Escherichia coli (strain K12)) (P10408 whole entry): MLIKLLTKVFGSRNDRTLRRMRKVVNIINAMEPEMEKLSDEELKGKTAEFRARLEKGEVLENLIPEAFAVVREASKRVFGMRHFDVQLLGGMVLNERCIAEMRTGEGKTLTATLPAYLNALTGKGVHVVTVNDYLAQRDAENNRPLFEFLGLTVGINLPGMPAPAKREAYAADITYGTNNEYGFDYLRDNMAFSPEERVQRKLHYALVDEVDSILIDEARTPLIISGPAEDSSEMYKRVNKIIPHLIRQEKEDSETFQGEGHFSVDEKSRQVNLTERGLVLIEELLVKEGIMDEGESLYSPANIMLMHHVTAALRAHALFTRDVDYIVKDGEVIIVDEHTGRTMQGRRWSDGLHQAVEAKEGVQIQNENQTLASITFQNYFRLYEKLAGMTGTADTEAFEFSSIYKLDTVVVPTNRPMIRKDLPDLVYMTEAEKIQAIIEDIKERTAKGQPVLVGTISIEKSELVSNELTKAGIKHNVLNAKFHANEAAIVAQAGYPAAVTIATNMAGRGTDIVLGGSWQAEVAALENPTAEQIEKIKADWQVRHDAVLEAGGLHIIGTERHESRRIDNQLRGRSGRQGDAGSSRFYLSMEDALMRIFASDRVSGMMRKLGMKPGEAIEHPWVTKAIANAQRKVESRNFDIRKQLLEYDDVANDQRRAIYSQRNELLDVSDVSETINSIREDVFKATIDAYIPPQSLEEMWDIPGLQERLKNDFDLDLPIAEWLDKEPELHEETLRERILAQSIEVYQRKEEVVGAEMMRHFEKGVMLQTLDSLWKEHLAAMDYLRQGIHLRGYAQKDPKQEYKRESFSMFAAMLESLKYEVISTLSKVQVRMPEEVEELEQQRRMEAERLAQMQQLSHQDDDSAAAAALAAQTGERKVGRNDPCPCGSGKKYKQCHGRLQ
Chain of Chromo domain-containing protein 1 (Saccharomyces cerevisiae (strain ATCC 204508 / S288c) (Baker's yeast)) (P32657 whole entry, the tested form may be a part): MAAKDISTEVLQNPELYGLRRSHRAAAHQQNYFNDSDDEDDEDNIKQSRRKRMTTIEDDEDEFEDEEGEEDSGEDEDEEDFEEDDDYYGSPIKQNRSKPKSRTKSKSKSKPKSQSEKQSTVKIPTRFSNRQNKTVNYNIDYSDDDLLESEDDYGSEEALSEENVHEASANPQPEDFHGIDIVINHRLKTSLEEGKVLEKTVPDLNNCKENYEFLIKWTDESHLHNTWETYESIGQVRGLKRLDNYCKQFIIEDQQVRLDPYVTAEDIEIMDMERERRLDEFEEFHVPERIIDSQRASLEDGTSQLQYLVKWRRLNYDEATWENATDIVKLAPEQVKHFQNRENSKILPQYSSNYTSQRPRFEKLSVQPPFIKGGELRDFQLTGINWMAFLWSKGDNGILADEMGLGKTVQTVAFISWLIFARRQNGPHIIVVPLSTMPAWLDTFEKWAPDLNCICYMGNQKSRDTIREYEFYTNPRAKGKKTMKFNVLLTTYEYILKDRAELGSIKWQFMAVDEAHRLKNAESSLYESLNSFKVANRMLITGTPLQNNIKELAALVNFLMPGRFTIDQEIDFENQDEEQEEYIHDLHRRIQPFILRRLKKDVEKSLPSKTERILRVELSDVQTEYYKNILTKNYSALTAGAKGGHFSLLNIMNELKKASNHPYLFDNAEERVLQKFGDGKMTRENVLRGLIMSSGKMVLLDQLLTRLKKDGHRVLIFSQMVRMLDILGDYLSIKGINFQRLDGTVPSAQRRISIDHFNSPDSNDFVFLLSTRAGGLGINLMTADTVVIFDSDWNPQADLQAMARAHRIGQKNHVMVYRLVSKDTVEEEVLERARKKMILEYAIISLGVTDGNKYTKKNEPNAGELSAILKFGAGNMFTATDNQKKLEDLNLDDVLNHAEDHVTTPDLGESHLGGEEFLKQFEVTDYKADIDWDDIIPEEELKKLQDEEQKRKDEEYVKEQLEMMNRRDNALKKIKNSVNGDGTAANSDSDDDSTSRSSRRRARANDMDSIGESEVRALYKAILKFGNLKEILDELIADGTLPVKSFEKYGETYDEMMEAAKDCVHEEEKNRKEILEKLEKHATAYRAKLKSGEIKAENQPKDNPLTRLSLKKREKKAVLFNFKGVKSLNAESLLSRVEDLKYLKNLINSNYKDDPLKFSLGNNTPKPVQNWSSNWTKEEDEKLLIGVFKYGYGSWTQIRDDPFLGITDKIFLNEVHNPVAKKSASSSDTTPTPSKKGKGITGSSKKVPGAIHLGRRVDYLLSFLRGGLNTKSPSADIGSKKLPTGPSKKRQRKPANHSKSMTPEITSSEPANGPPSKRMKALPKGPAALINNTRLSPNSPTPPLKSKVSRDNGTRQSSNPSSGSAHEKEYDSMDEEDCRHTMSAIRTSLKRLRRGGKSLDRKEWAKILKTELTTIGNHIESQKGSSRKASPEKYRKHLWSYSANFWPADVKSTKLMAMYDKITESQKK

On to `Cc1cc(CC(=O)N2CCN(CC3CC3)[C@@H]3CS(=O)(=O)C[C@@H]32)ccc1F`, for which the Percent Effect in experiment [1] is -1.82%; in experiment [2], 6.94%; in [3], 3.29%; in experiment [4] it was 35.7%; in experiment [5], -0.65%; in [6], 0.0972%. The Percent Effect in [7] is 3.53%; in experiment [8], 7.02%; in experiment [9], -1.41%; in experiment [10] it was 1.5%; in experiment [11] it was 7.37%; in experiment [12] it was -15.4%. Further, in [13], the Percent Effect is -3.03%.

As for `Cc1cccc(CN2C[C@H](NS(C)(=O)=O)[C@@H]3OCCC[C@@H]32)n1`, the Percent Effect in experiment [1] is -0.629%; in experiment [2], -5.33%; in [3], -2.65%; in experiment [4] it was 9.72%; in experiment [5], 5.95%; in [6] it was -4.83%. For the same compound, the Percent Effect in experiment [7] was -50%; in experiment [8], 0.513%; in [9] it was 3.24%; in [10], -15.5%; in experiment [11], 1.04%; in experiment [12], -5%. For the same compound, the Percent Effect in experiment [13] was -2.83%.

Regarding `CN(C)c1ncc2c(n1)C1(CCN(CC3CC3)C1)COC2` (stereo not given), the Percent Effect in experiment [1] was 2.42%; in experiment [2], 0%; in experiment [3], 0.342%; in experiment [4] it was 0.164%; in [5], 8.71%; in experiment [6], -4.37%. In addition, the Percent Effect in [7] was 0.798%; in [8], 13.1%; in experiment [9] it was -7.22%; in experiment [10] it was -16.3%; in experiment [11] it was 7.29%; in [12] it was 11.1%. Also, the Percent Effect in experiment [13] was -5.42%.

With `CCn1cc(CN2CCCN(C(=O)Cc3cccs3)CC2)cn1`, the Percent Effect in experiment [1] was -4.84%; in [2] it was 22.8%; in experiment [3], -2.8%; in [4] it was -10.6%; in experiment [5], 3.48%; in [6], 6.52%. In addition, the Percent Effect was -0.76% in experiment [7]; 15.6% in experiment [8]; -4.27% in experiment [9]; -21.2% in [10]; 10.3% in experiment [11]; 29.1% in experiment [12]. In addition, in experiment [13], the Percent Effect was -8.38%.

For the compound `O=C1CC2(CCN(CC3CC3)C2)CN1c1cccnc1` (stereo not given), the Percent Effect in [1] was -0.0321%; in experiment [2], 8.11%; in experiment [3], 1.57%; in experiment [4], -3.31%; in [5], 8.46%; in experiment [6] it was -5.18%. The Percent Effect in [7] was 7.2%; in experiment [8], 11.4%; in experiment [9], -22.5%; in [10], -25.7%; in [11], 10.8%; in experiment [12], 11.1%. In addition, the Percent Effect in [13] was -7.21%.
